Results on four compounds are retold here after PubChem BioAssay.

Assay [1] is described as follows: suppressors of polyQ aggregation in yeast, 75Q-TubU reporter (AID 1593). Particulars: Yeast 75Q polyglutamine aggregation reporter.
A short description of assay [2]: inhibitors of mitochondrial cytochrome c release, biochemical, purified mitochondria (AID 1603).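 Also: mouse liver mitochondria challenged with calcium chloride; signal normalized to the plate average as 100%.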 As to conditions: stronger effect = lower value.
Assay [3] can be described thus: inhibitors of polyQ protein aggregation (AID 1604). As to conditions: polyglutamine-induced protein aggregation inhibition assay; stronger effect = higher value; tested at 2.5 µM.
Assay [4] is described as follows: stimulators of nuclear beta-catenin in C2C12, primary screen, imaging, WNT3A-conditioned medium, mouse C2C12, NPC library (AID 1117326; in the data active = nuclear beta-catenin stimulation mostly above about 4.2%, no sharp cut-off; inactive = mostly below about 10%). As to conditions: stronger effect = higher value.
A short description of assay [5]: stimulators of insulin release from INS-1E, primary screen, cell-based, 5 mM glucose, NPC library (AID 1117329;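 active = compound raises insulin release from rat beta cells at 5 mM glucose, no numeric limit stated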). As to conditions: rat INS-1E insulin secretion, at 10 µM, stronger effect = higher value.
The nature of assay [6]: growth inhibition of GSK3B-pretreated HCT116 cells – cell-based, CellTiter-Glo, 0.2 to 20 µM (AID 1117336;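 active = compounds lowering colon cancer cell viability after pretreatment blocking the GSK3B kinase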). As to conditions: HCT116 viability after GSK3B inhibitor, at 20 µM, stronger effect = higher value.
Assay [7] can be described thus: inhibition of endothelial tube formation, primary screen, imaging, VEGF stimulated, CD31 staining, tube area, NPC library (AID 1117340;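 active = compound that reduces growth-factor-driven endothelial tube area in a mixed cell culture, no cutoff stated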). As to conditions: VEGF-stimulated ADSC/ECFC co-culture, at 10 µM, stronger effect = higher value.
Assay [8] is described as follows: glucagon-like peptide 1 release enhancers, primary assay, NCI-H716 cell line, NPC library (AID 1117341;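 active = compound raises GLP1 secretion from the human gut endocrine cells, with no numeric limit stated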). Particulars: NCI-H716 cells, at 10 µM, stronger effect = higher value.
The nature of assay [9]: HCT116 colon cancer cell growth inhibition, primary screen, CellTiter-Glo luminescence, NPC library (AID 1117342;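 active = compounds that lower survival of HCT116 colon cancer cells in the luminescence readout, no numeric limit stated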). Particulars: at 20 µM (top of the series).
Assay [10] can be described thus: CellTiter-Glo luminescent readout of SW480 viability loss, NPC library primary (AID 1117343;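 active = compounds that lower viability of the colon cancer cells in the luminescence readout, with no numeric limit stated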). As to conditions: CellTiter-Glo luminescence; at 20 µM (top of the series).
A short description of assay [11]: decreased DLD-1 cellular survival, CellTiter-Glo luminescent readout, NPC compound collection, primary HTS (AID 1117346;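 active = compounds that lower survival of DLD-1 colon cancer cells in the luminescence readout, no cutoff given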). Particulars: DLD-1 viability, CellTiter-Glo luminescence; at 20 µM (top of the series).
The target of assay [12] is 6-phosphogluconate dehydrogenase, decarboxylating (Homo sapiens) (UniProt P52209). As to the kind of experiment: 6PGD enzyme inhibitors, primary screen, biochemical, human, recombinant enzyme, NADPH absorbance (AID 1159550;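 active = at least 20% inhibition of 6-phosphogluconate dehydrogenase activity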). Particulars: recombinant 6PGD, NADPH absorbance 341 nm; at 10 µM; stronger effect = higher value.
Sequence of 6-phosphogluconate dehydrogenase, decarboxylating (Homo sapiens) (P52209 whole entry, looked up): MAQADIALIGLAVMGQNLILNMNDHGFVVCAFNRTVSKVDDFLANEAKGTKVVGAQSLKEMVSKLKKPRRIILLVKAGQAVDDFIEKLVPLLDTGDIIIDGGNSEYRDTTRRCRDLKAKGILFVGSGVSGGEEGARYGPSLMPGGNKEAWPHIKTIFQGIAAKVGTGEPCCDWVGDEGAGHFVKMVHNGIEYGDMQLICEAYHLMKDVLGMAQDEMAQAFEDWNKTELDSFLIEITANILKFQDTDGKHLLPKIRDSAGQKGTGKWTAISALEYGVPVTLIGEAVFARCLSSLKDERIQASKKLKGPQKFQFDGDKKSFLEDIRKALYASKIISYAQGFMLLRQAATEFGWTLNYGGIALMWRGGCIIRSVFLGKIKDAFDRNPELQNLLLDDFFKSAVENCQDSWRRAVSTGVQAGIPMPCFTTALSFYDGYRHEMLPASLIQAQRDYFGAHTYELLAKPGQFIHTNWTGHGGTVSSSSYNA
A short description of assay [13]: differential killing of epithelial or mesenchymal cells, primary screen, imaging, PC-3E GFP, TEM4-18 mCherry, co-culture (AID 1345086;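 active = compounds killing one labelled cell type while sparing the other, by normalised counts and ratio limits, not self-fluorescent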;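 as to all read-outs here: cells exposed to compound for 72 h before imaging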;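 as to red/green cell ratio (normalised): normalised mesenchymal count divided by normalised epithelial count so high means epithelial killing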). As to conditions: imaging cell counts, at 1 µM; for red/green cell ratio (normalised): actives lie on both sides.
The subject of assay [14] is Aerobactin synthetase IucA (Klebsiella pneumoniae hvKP1). As to the kind of experiment: Biochemical IucA enzyme inhibition primary screen of the Spectrum library (AID 1346200; call rule not given here;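 also: 100% = wells without compound and 0% = wells lacking enzyme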). Particulars: malachite green pyrophosphate, A620, at 8 µM, stronger effect = lower value.
Assay [15] can be described thus: sensitizers of A549 cells to miR-34 induction, primary screen, imaging, A549 dox-inducible miR-34, nuclei and caspase counts (AID 1347080). As to conditions: A549 miR-34 inducible, Hoechst nuclei count, 48 h.
A short description of assay [16]: survival rescue of mitochondrial mutant cells in low glucose, primary screen, MELAS cybrids, Rieske KO mouse fibroblasts, CellTiter-Glo (AID 1508586;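 active = mean z-score across replicates of 1.96 or higher in either the MELAS or the Rieske mutant cell line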;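 also: z relative to plate mean and SD of compound and empty wells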).
The target of assay [17] is NAD(+) hydrolase SARM1 (Homo sapiens) (UniProt Q6SZW1). As to the kind of experiment: SARM1 TIR NADase inhibitors, cell lysate, NAD-Glo luminescence (AID 1508614;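 active = compound whose remaining NAD level is above about 45 nM, limit read from the data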;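 also: higher remaining NAD means stronger inhibition of SARM1 NADase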). Particulars: SAM-TIR HEK293T lysate NADase, at 1 µM, stronger effect = higher value.
Sequence of NAD(+) hydrolase SARM1 (Homo sapiens) (Q6SZW1 whole entry, looked up, the tested form may be a part): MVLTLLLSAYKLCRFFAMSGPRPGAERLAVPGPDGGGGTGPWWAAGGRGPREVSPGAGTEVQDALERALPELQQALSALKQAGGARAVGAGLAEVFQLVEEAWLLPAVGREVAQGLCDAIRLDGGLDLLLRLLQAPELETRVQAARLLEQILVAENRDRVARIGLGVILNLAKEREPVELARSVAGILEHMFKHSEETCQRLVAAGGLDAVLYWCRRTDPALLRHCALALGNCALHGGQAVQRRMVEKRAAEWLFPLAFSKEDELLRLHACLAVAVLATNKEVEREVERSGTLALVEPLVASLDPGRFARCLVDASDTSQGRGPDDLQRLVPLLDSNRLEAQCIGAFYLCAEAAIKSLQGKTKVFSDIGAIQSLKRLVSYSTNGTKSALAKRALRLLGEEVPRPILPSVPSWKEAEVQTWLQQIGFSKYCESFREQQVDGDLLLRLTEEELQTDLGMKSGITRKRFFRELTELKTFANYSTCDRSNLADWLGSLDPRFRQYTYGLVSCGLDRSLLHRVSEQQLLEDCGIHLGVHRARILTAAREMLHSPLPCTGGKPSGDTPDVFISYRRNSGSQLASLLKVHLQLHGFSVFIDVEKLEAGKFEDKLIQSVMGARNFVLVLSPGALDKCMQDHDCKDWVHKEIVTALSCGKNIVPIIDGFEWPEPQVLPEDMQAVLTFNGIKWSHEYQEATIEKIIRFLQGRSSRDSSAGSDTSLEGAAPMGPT
For assay [18], the target named is Mitogen-activated protein kinase 7 (Homo sapiens) (UniProt Q13164). The assay can be described thus: ERK5 transactivation activators in reporter cells, primary screen, cell-based, HTS (AID 1508626;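 active = luciferase signal above three times the same-plate solvent-only control wells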;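 also: luciferase driven by Gal4-ERK5 fusion binding five Gal4 sites before minimal TATA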). As to conditions: HeLa Gal4-ERK5 transactivation, 18 h, at 5 µM, stronger effect = higher value.
Sequence of Mitogen-activated protein kinase 7 (Homo sapiens) (Q13164 whole entry, looked up, the tested form may be a part): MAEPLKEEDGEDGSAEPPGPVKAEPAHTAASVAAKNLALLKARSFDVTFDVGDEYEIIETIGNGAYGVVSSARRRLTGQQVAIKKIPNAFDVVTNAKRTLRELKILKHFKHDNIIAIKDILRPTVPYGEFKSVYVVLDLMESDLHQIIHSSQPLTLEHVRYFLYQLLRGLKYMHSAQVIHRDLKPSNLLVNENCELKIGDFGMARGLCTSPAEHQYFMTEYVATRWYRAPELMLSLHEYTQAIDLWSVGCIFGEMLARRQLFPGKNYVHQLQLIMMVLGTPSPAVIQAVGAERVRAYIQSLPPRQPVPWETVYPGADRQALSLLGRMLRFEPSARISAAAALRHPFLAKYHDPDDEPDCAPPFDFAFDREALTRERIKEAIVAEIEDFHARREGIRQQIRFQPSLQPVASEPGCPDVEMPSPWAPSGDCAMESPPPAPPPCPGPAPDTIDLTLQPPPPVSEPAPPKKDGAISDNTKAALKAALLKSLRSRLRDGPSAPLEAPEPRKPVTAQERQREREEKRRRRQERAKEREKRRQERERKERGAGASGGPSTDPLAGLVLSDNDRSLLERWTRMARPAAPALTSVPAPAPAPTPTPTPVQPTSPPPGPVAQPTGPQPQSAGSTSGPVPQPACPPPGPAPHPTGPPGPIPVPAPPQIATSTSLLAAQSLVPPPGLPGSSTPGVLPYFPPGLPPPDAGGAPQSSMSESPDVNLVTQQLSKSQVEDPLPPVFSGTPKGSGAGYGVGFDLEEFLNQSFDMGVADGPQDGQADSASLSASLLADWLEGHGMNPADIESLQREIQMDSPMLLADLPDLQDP
A short description of assay [19]: viability rescue of complex I mutant cybrids, primary screen, cell-based, galactose medium, ATP luminescence (AID 1645843;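 active = z-score of at least 1.8 in each of two replicates, scored against plate mean and spread of sample wells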;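 also: positive z means more ATP and so rescue of galactose-driven cybrid death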). As to conditions: complex I mutant cybrid cells, 72 h, stronger effect = higher value.
Assay [20] in a line: liver-stage malaria parasite growth inhibition, primary screen, cell-based, HepG2, luciferase luminescence, HepG2 viability (AID 624349; in the data active = parasite load remaining mostly below about 12%, no sharp cut-off; inactive = mostly above about 10%;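 also: 100% = mean of DMSO negative control wells on the same plate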). As to conditions: P. berghei liver stage in HepG2, luciferase luminescence, concentration not given here; parasite load remaining: stronger effect = lower value; viability: measured here: HepG2 viability without parasites.
Where [21] appears, read: measured here: epithelial PC-3E GFP cell survival.
Where [22] appears, read: measured here: mesenchymal TEM4-18 mCherry cell survival.
[23] abbreviates: measured here: relative caspase fold change +Dox/-Dox.
[24] abbreviates: measured here: total cells with miR-34 induction, stronger effect = lower value.
Where [25] appears, read: measured here: total cells without miR-34 induction.

Values joined by “and” are separate entries in the source; they are usually repeats but may differ in a detail not shown here. Equal values may be shown once. Active and inactive are the calls of the source.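 The calls were made as follows, unless noted: active = compounds whose cell count with miR-34 switched on is under 0.7 times the count with it off; inactive = the rest.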

In assay [1], `NCC(CC(=O)O)c1ccc(Cl)cc1` (stereo unspecified) displayed a score of 1.02. Further, in [2], the cytochrome c release ratio is 0.97. In [3], this compound came in with an inhibition of aggregation of 63.5%. Besides, the nuclear beta-catenin stimulation was -0.5% (inactive) in assay [4] (at 10 µM) and 0.7% in assay [4] (stimulation, at 2 µM). Moreover, the insulin secretion stimulation in [5] was 2.7% (inactive). Also, the viability decrease in [6] is -7.8% (inactive). For the same compound, the tube area decrease in [7] was -22.1% (inactive). The GLP1 secretion stimulation in assay [8] was -2.6% (inactive). Further, the inhibition of viability in assay [9] is -14.8% (inactive). Besides, the viability decrease (inhibition) in [10] was -1.8% (inactive); in [11], 7.35% (inactive). Also, the inhibition in assay [12] is 5.14% (inactive). For the same compound, the red/green cell ratio (normalised) in assay [13] is 0.69 (inactive). The results for the normalised cell number in assay [13] (setting [21]) and in assay [13] (setting [22]) were 1.3 and 0.89, respectively. Also, the activity remaining in assay [14] was 103% (inactive). Moreover, the fold change was 1.01 (inactive) and 0.984 (inactive) and 0.815 (inactive) in [15] (stronger effect = lower value); 1.78 and 1.11 and 0.933 in [15] (setting [23]). The cell count was 7900 and 7930 and 10200 in [15] (setting [24]); 7820 and 8060 and 12600 in [15] (setting [25]). In addition, the z-score in assay [16] (MELAS cybrid survival, CellTiter-Glo 48 h, stronger effect = higher value) was -0.717 (inactive); in [16] (Rieske KO mouse fibroblast survival, CellTiter-Glo 72 h), -0.464; in assay [19], 0.635 (inactive). Besides, the remaining NAD in [17] is 10 nM (inactive). Further, the luciferase signal in [18] was 56 AU (inactive).
Compound `Oc1ccc(Cl)cc1` gave a score in assay [1] of 0.2. The cytochrome c release ratio in assay [2] amounted to 0.97. Also, in assay [3], the inhibition of aggregation was 31.7%. For the same compound, the parasite load remaining in assay [20] is 99.5% (inactive) and 63.2% (inactive). The viability in assay [20] was 70.5% and 93.7%. Besides, the nuclear beta-catenin stimulation in assay [4] (at 10 µM) is 0.8% (inactive); in [4] (stimulation, at 2 µM), 0.5%. Also, in assay [5], the insulin secretion stimulation is -0.7% (inactive). Further, in assay [6], the viability decrease was 21.3% (inactive). In assay [7], the tube area decrease was 12.2% (inactive). Further, the GLP1 secretion stimulation in assay [8] was 0.3% (inactive). Also, the inhibition of viability in [9] is 17.9% (inactive). The results for the viability decrease (inhibition) in assay [10] and in [11] were 34.5% (inactive) and 6.1% (inactive), respectively. For the same compound, the inhibition in assay [12] was 15% (inactive). The red/green cell ratio (normalised) in [13] was 0.99 (inactive). For the same compound, the normalised cell number in [13] (setting [21]) amounted to 1.1; in assay [13] (setting [22]) it was 1.09. In addition, in assay [14], the activity remaining was 115% (inactive). For the same compound, the fold change is 0.923 (inactive) in [15] (stronger effect = lower value) and 1.34 in assay [15] (setting [23]). In addition, the cell count is 11600 in assay [15] (setting [24]) and 12500 in [15] (setting [25]). In addition, the remaining NAD in assay [17] is 10 nM (inactive). Besides, the luciferase signal in assay [18] was 52 AU (inactive).
Take `O=C1c2ccccc2C(=O)c2ccccc21`: the parasite load remaining in assay [20] is 115% (inactive). For the same compound, the viability in [20] worked out at 67.1%. Moreover, the nuclear beta-catenin stimulation in [4] (at 10 µM) was 1.3% (inactive); in [4] (stimulation, at 2 µM), 0.4%. In addition, in assay [5], the insulin secretion stimulation is -1.4% (inactive). The viability decrease in assay [6] is 2.3% (inactive). The tube area decrease in assay [7] is 6.7% (inactive). The GLP1 secretion stimulation in assay [8] was 1.9% (inactive). In addition, in assay [9], the inhibition of viability was -45% (inactive). For the same compound, the viability decrease (inhibition) was 31.6% (inactive) in assay [10] and 4.05% (inactive) in [11]. Moreover, in [12], the inhibition is -2.54% (inactive). Further, the red/green cell ratio (normalised) in assay [13] is 0.79 (inactive). Also, the figures for the normalised cell number in [13] (setting [21]) and in assay [13] (setting [22]) were 1.17 and 0.92, respectively. For the same compound, the activity remaining in assay [14] is 119% (inactive). In addition, the luciferase signal in assay [18] is 100 AU (inactive).
Turning to `C=C(C)[C@H]1CN[C@H](C(=O)O)[C@H]1CC(=O)O`, the nuclear beta-catenin stimulation in assay [4] (at 10 µM) is 0% (inactive); in assay [4] (stimulation, at 2 µM), 1.5%. For the same compound, the insulin secretion stimulation in assay [5] was -1.6% (inactive). Besides, the viability decrease in assay [6] was 3.4% (inactive). In assay [7], the tube area decrease is -7.3% (inactive). Also, in assay [8], the GLP1 secretion stimulation was -2% (inactive). For the same compound, the inhibition of viability in [9] was -16% (inactive). Also, the viability decrease (inhibition) in assay [10] is -0.1% (inactive); in assay [11], -1.8% (inactive). In addition, in [12], the inhibition is 2.88% (inactive). Also, the fold change in [15] (stronger effect = lower value) was 1.1 (inactive) and 0.956 (inactive); in [15] (stronger effect = lower value, cell number ratio, induced over uninduced) it was 0.95 (inactive); in [15] (setting [23]) it was 1.24 and 0.883 and 0.751. Further, the cell count in assay [15] (setting [24]) was 10600 and 5610 and 8280; in [15] (setting [25]), 9620 and 5900 and 8660. In addition, the remaining NAD in assay [17] was 10 nM (inactive). Besides, the luciferase signal in assay [18] was 68 AU (inactive). Further, the z-score in assay [19] was 0.445 (inactive) and 0.325 (inactive).
